# Records with an inconclusive call do not appear. Calls of active or inactive are those of the source. Calls follow the shape of the dose curve; as a rule, active = well fitted cell-killing curve with a large enough effect in the repeat runs; inconclusive = weak or mixed curves, or effect the other way; inactive = flat fitted curve, though single readings scatter.
# Assay: cAMP Responsive Elements (CRE) small molecule agonists, cell-based qHTS assay: qHTS cell viability counter screen (AID 2060914);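 also: viability read after 3 h of compound exposure; nearly all actives have a fitted effect of over 50% in size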
# Details: CRE-bla HEK293T viability, CellTiter-Glo luminescence, 5 h; series mostly up to 92.4 µM; activity change, negative = cytotoxicity: at the top concentration
# Excerpt: National Center for Advancing Translational Sciences [NCATS]
# Division of Preclinical Innovation [DPI]
# U.S. Environmental Protection Agency [EPA]
# National Institutes of Environmental Health Sciences [NIEHS]
# National Toxicology Program [NTP]
# U.S. Food and Drug Administration [FDA]
# CREB (cyclic-AMP Responsive Element Binding Protein) is a cellular transcription factor. It binds to certain DNA sequences called cAMP Responsive Elements (CRE) and regulates the transcription of the genes. […] This cell line can be used to find agonists/antagonists of the cyclic AMP signaling pathway. The activation of the report gene under culture conditions can be detected by fluorescence intensity. This cell line has been used to screen the Tox21 10K compound library to identify agonists that induce oxidative stress. The cytotoxicity of the Tox21 compound library against the CRE-bla cell line was tested in parallel by measuring the cell viability using CellTiter-Glo assay (Promega, Madison, WI) in the same wells.
# Tox21 Assay Protocol Summary:
# CRE-bla Hek 293T cells were suspended in assay medium (DMEM containing 10% dialyzed FBS, 0.1 mM NEAA, 1 mM sodium pyruvate and 25 mM HEPES) and dispensed at 2,000 cells/5 uL /well into 1536-well black wall/clear bottom plates using a Multidrop Combi (ThermoFisher Scientific, Waltham, MA) dispenser. After the assay plates were incubated at 37 C/5% CO2 for 18 hrs, 23 nL of compounds dissolved in DMSO, positive controls or DMSO only was transferred to the assay plate by a pintool workstation (Kalypsys, San Diego, CA). After the plates were incubated at 37 C/5% CO2 for 3 hrs, 1 uL of LiveBLAzer B/G FRET substrate (Invitrogen, Carlsbad, CA) was added to each well using Bioraptr Flying Reagent Dispenser (FRD, Aurora Discovery, San Diego, CA). The plates were incubated at room temperature for 2 h, then fluorescence intensities were measured using an Envision plate reader (PerkinElmer, Shelton, CT) at Excitation 405nm, Emission 460nm and 530nm. The % activity was determined from the ratio of 460nm/530nm. For cell viability readout that measures cytotoxicity, 4 uL /well of CellTiter-Glo reagent was added into the assay plates using Bioraptr FRD. After 30 min incubation at room temperature, the luminescence intensity in the assay plates was measured using a ViewLux (PerkinElmer, Shelton, CT) plate reader.
# % is scaled to controls: 0 for no effect and ±100 for the full control effect.
Compound,"activity change, negative = cytotoxicity",Potency
Nc1ccc(Cl)c([N+](=O)[O-])c1,-16.5% (inactive),–
O=C(OCCN1CCOCC1)c1cccnc1Nc1cccc(C(F)(F)F)c1,5.67% [at 42.5 µM] (inactive),–
CC(=O)N(CC(O)CN(C(C)=O)c1c(I)c(C(=O)NCC(O)CO)c(I)c(C(=O)NCC(O)CO)c1I)c1c(I)c(C(=O)NCC(O)CO)c(I)c(C(=O)NCC(O)CO)c1I (stereo not given),-3.41% [at 42.5 µM] (inactive),–
CC(C)CC(C)(O)C#CC(C)(O)CC(C)C (stereo not given),–,inactive
CN(C)N=Nc1ccccc1,0.687% (inactive),–
CCn1cc(C(=O)O)c(=O)c2cnc(N3CCNCC3)nc21,-0.615% [at 42.5 µM] (inactive),–
CC(C)OP(=O)(CP(=O)(OC(C)C)OC(C)C)OC(C)C,–,inactive
Cc1ccc(C(=O)Oc2ccc(C(O)CNC(C)(C)C)cc2OC(=O)c2ccc(C)cc2)cc1 (stereo not given),14.9% [at 42.5 µM] (inactive),–
CC(=O)OC(C)C[N+](C)(C)C (stereo not given),2.75% [at 42.5 µM] (inactive),–
NC(=O)N(O)[C@@H]1C=C[C@H](Oc2cccc(Oc3ccc(F)cc3)c2)C1,12.5% (inactive),–
C=CC(=O)CC,21.3% (inactive),–
C[C@@H]1C[C@H]2[C@@H]3C[C@H](F)C4=CC(=O)C=C[C@]4(C)[C@@]3(F)[C@@H](O)C[C@]2(C)[C@@]1(O)C(=O)CO,13.5% [at 42.5 µM] (inactive),–
CN(C1CCCCC1)S(=O)(=O)c1ccccc1N,-2.68% (inactive),–
Clc1cc(Cl)c(Cl)cc1Cl,–,inactive
CC(C)(C)C(=O)C(=O)O,0.833% (inactive),–
CCCCCCCCCCCCS,–,inactive
C=CCSCC1Nc2cc(Cl)c(S(N)(=O)=O)cc2S(=O)(=O)N1 (stereo not given),-2.05% [at 42.5 µM] (inactive),–
O=CN1CCCCC1,15% (inactive),–
CCCCCCCCCCC[C@@H](C[C@@H]1OC(=O)[C@H]1CCCCCC)OC(=O)[C@H](CC(C)C)NC=O,4.44% [at 42.5 µM] (inactive),–
CN1CCN(c2cc3c(nn2)Oc2ccccc2N3C)CC1,1.04% [at 18.9 µM] (inactive),–

Compound,"activity change, negative = cytotoxicity",Potency
Brc1cc(Oc2cc(Br)c(Br)c(Br)c2Br)c(Br)c(Br)c1Br,–,inactive
CC(=O)C1=C(C)[C@@H]2C[C@@]3(C1)[C@H](C)CC[C@H]3C2(C)C,–,inactive
CC(C)C(=O)c1c(C(C)C)nn2ccccc12,-2.31% [at 42.5 µM] (inactive),–
CC(C)C1OCCN1CCOC(=O)NCCCCCCNC(=O)OCCN1CCOC1C(C)C (stereo not given),-1.29% (inactive),–
O=C(C1CCCCC1)N1CC(=O)N2CCc3ccccc3C2C1 (stereo not given),–,inactive
CC(C)(C)c1cccc(C(C)(C)C)c1O,–,inactive
CCO[C@H](Cc1ccc(OCCc2ccc(OS(C)(=O)=O)cc2)cc1)C(=O)O,13.3% [at 42.5 µM] (inactive),–
Cc1[nH]cnc1CN1CCc2c(c3ccccc3n2C)C1=O,-12.1% [at 42.5 µM] (inactive),–
CC(C)C(=O)OCc1cccc(OC(=O)[C@@H]2N3C(=O)[C@@H](NC(=O)Cc4ccccc4)[C@H]3SC2(C)C)c1,14.2% [at 42.5 µM] (inactive),–
CCOC(=O)[C@@H](C)Oc1ccc(Oc2nc3ccc(Cl)cc3o2)cc1,-19.3% (inactive),–
CN(C)C(=O)NC1(c2ccccc2)CCN(CCC[C@]2(c3ccc(Cl)c(Cl)c3)CCCN(C(=O)c3ccccc3)C2)CC1,-0.87% [at 18.9 µM] (inactive),–
CC(C)CCCCCOC(=O)CCCCC(=O)OCCCCCC(C)C,-6.02% (inactive),–
O=c1n(CC2CO2)c(=O)n(CC2CO2)c(=O)n1CC1CO1 (stereo not given),–,inactive
NC(=O)N1c2ccccc2CC(=O)c2ccccc21,11.9% [at 42.5 µM] (inactive),–
OC[C@@H](O)[C@@H](O)[C@H](O)[C@@H](O)CO,–,inactive
CC(C)CC(=O)OCc1ccccc1,8.95% (inactive),–
O=C(O)Cc1sc(-c2ccccc2)nc1-c1ccc(Cl)cc1,8.42% [at 42.5 µM] (inactive),–
CCCCCCCCCCCCCc1ccccc1,-20.4% [at 42.5 µM] (inactive),–
O=C(O)CN(CC(=O)O)CC(=O)O,-1.11% (inactive),–
CCCCCCCCCCCCCCCCCCN(C)C,-10.3% [at 42.5 µM] (inactive),–

# From PubChem BioAssay (Tox21)
